PubChem BioAssay (NCATS)
Several values for one entry are separate records, joined by “and”; a condition that tells them apart may be missing. Equal values may be shown once. Results filed as inconclusive are left out. Activity calls are given as the source filed them. Unless noted, calls follow the shape of the dose curve; as a rule, active = well fitted curve in the direction sought with a large enough effect; inconclusive = small, poorly fitted or top-dose-only effect, or another doubt; inactive = no such curve, though single readings can be large; an effect the other way counts as inactive or inconclusive.

What was measured:
[1] = qHTS Assay for Identifying Gametocytocidal Compounds (AID 743244);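 also: % is scaled to controls: 0 for no effect and ±100 for the full control effect; actives lower the fluorescent signal which means gametocytes are killed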; settings: P. falciparum 3D7 stage III-V gametocytes, alamarBlue, 72 h; max response: active compounds read low
In short: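 Stage III–V gametocytes of P. falciparum 3D7 were seeded at 20,000 cells/well onto pre-dispensed compounds. After 72 h, 37 °C, 5% CO2, alamarBlue was added for another 24 h.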

[2] = qHTS assay for measurement of the activity of small molecule inhibitors on Zika virus induced Caspase-3 activity in human iPSC derived neural progenitor cells (hNPCs) (AID 1224857); also: % of control where 0% means no effect; nearly all actives have a fitted effect of over 65% in size
In short: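 Values are percent inhibition of virus-induced caspase-3/7 signal, scaled between uninfected cells and ZIKV-infected cells. Infection used 2 FFU/cell for 6 h after 1 h compound exposure.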

[3] = qHTS assay for measurement of the activity of small molecule inhibitors on Zika virus induced Caspase-3 activity in human astrocytoma cells (AID 1224859);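 also: plate controls were ZIKV-infected untreated cells for no effect and uninfected cells for full effect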
In short: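 Compound added 1 h pre-infection; ZIKV 2 FFU/cell on SNB-19 cells, 6 h, 37 C/5% CO2. Caspase-Glo 3/7 luminescence; values as % inhibition of ZIKV-induced caspase activity.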

[4] = qHTS assay for small molecule agonists of the antioxidant response element (ARE) signaling pathway measured by Nrf2-dependant transcriptional activity - cell viability counter screen (AID 720653; active = well fitted curve in the direction sought with a large enough effect in the repeat runs; an effect the other way counts as inactive or inconclusive; also: % is scaled to controls: 0 for no effect and ±100 for the full control effect); settings: ARE-bla HepG2 viability, CellTiter-Glo ATP luminescence, 16 h; max response: active compounds read low
In short: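 ARE-bla HepG2 cells (2,000/well) rested 5 hrs at 37C/5% CO2, then exposed to compounds in DMSO for 16 hrs. Viability was read in the same wells as intracellular ATP by luminescence, 30 min at room temperature after reagent addition.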

[5] = qHTS assay for cell viability of HEK293 cells (AID 743288); settings: ATP luminescence (CellTiter-Glo), 18 h, active compounds read low; also: % is scaled to controls: 0 for no effect and ±100 for the full control effect; nearly all actives have a fitted effect of over 50% in size
In short: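 Parental HEK293 cells, 2,000 per well, preincubated at least 5 h at 37 C, then exposed to compounds in DMSO for 18 h at 37 C. Viability by CellTiter-Glo ATP luminescence after 30 min at room temperature.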

[6] = qHTS assay for cell viability of the p53RE-bla HCT-116 cell line (AID 743292); also: % is scaled to controls: 0 for no effect and ±100 for the full control effect; nearly all actives have a fitted effect of over 55% in size
In short: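 Readout: CellTiter-Glo luminescence after 30 min RT. Treatment: compounds in DMSO, 16 h, 37 C. Cells: CellSensor p53RE-bla HCT-116, 4,000/well, preincubated 5 h.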

COc1c(C)c2c(c(O)c1C/C=C(\C)CCC(=O)OCCN1CCOCC1)C(=O)OC2
inactive: max response [1] 2.71% | Potency [2] | outcome [3]

Cc1cc(O)c2c(O)c3c(O)cccc3cc2c1
inactive: max response [1] 12.2% | Potency [2] | outcome [3]

Nc1ccc(O)cc1
inactive: max response [4] -19.2% | max response [5] -8.77% | Potency [6] | Potency [2] | outcome [3]

O=P(O)(O)OCC(O)CO (stereo not drawn)
inactive: max response [1] 11.3% | Potency [2] | outcome [3]

CNC[C@H](O)[C@@H](O)[C@H](O)[C@H](O)CO
inactive: max response [1] 10.7% | Potency [2] | outcome [3]

O=C(CCC1CCN(Cc2ccccc2)CC1)c1ccc2c(c1)NCCCC2
inactive: max response [1] -4.54% | Potency [2] | outcome [3]

CCCc1c2oc(C(=O)O)cc(=O)c2cc2c(=O)cc(C(=O)O)n(CC)c12
inactive: max response [1] -6.99% | Potency [2] | outcome [3]

OC(CCCN1CCCCC1)(c1ccccc1)c1ccccc1
inactive: max response [1] -13.7% | Potency [2] | outcome [3]

CN1CC(=O)N2[C@H](c3ccc4c(c3)OCO4)c3[nH]c4ccccc4c3C[C@@H]2C1=O
inactive: max response [1] -3.23% | Potency [2] | outcome [3]

C=CCOc1cc(Cl)ccc1C(=O)NCCN(CC)CC
inactive: max response [1] 9.51% | Potency [2] | outcome [3]

CO/N=C(/C(=O)N[C@@H]1C(=O)N2C(C(=O)[O-])=C(C[n+]3ccn4ncccc43)CS[C@H]12)c1nsc(N)n1
inactive: max response [1] -9.85% and -19.4% | Potency [2] | outcome [3]

CSc1ccc(/C=C2/C(C)=C(CC(=O)O)c3cc(F)ccc32)cc1
inactive: max response [1] -4.94% | Potency [2] | outcome [3]
